Experimental data: the supplement of paper PMC3334620
Whole data set: some 33,000 sequences, median “E-score (-0.5 to 0.5)” near -0.016, cut for the highest 2% near 0.3. The entries come from a sample that favours the highest values as a whole.

What follows are sequences tested against T1, Yer184c (UniProt P39961) (assay: PBM E-score (8-mer binding enrichment) (E-score (-0.5 to 0.5)); higher = stronger / more preferred TF binding). Settings: protein concentration: 100 nM; construct: GST-full length.
T1 sequence: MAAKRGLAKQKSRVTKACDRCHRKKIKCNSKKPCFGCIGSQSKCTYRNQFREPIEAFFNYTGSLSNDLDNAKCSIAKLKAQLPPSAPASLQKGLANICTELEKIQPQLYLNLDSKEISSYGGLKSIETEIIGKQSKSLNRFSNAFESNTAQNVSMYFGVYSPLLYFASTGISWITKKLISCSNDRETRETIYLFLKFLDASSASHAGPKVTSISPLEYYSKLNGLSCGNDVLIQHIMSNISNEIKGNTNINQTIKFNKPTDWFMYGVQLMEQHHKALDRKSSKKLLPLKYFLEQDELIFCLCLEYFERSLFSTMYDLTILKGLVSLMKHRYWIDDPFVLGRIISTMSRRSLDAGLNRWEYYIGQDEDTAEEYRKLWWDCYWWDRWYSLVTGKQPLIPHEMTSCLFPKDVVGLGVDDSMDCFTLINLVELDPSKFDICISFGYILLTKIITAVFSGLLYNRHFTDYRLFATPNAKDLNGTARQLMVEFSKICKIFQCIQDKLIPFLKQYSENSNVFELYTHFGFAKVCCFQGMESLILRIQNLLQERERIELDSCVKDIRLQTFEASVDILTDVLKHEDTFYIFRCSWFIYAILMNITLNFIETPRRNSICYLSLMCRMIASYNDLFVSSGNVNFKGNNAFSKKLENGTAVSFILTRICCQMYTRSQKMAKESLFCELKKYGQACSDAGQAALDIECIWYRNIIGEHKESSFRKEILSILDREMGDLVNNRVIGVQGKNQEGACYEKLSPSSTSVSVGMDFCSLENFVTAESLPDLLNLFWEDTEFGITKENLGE
Method: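 Universal 'all 10-mer' protein binding microarrays (Agilent AMADID 015681) probed with GST-tagged S. cerevisiae TFs (full-length or DBD) made by in vitro transcription/translation (PURExpress), about 100-200 nM. Bound TF was detected with fluorescent anti-GST. Each ungapped 8-mer (which stands for itself and its reverse complement) is scored by the PBM enrichment score (E-score), a modified Wilcoxon-Mann-Whitney statistic from -0.5 to +0.5, computed with the Universal PBM Analysis Suite. Scale: above 0.35 generally sequence-specific binding.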

Row | Sequence | PBM E-score
1 | TCGGCGAA | 0.294
2 | GTAAGGCA | -0.206
3 | AAATGATT | 0.316
4 | TCCTTACA | -0.0191
5 | ACCATCAG | -0.101
6 | CGCTTAAG | -0.133
7 | GTCGGAGA | 0.158
8 | AATGCCGT | 0.304
9 | ACCTCAAA | 0.137
10 | CGGAAAAG | 0.248
11 | AAGGCTGC | -0.0369
12 | GCCCAAGC | -0.0265
13 | CAAATTTA | 0.119
14 | CCGCGGCC | 0.374
15 | AAATCGAT | 0.0714
16 | GAAACGGA | 0.294
17 | CGTTCCGA | 0.236
18 | AATCGGGT | 0.173
19 | CAGCCGAG | 0.275
20 | CTGCCGTA | -0.00407
21 | AGCACCAT | -0.291
22 | ATTGGCCA | -0.148
23 | GACGAAGA | 0.0167
24 | GAATCTGC | 0.12
25 | GAGCCCGA | 0.0143

Row | Sequence | PBM E-score
26 | CAGGAACG | -0.0846
27 | CTGCCGCA | -0.117
28 | CCAACCAC | -0.0234
29 | AGGCTGAT | -0.161
30 | GGCCGGCC | 0.384
31 | CCTGGGCA | -0.276
32 | CGGAACAG | 0.338
33 | CTCGCGAC | -0.064
34 | CGCCGGGA | 0.312
35 | CAACGCCG | 0.294
36 | CATAAAAA | 0.252
37 | AGGGATAG | -0.208
38 | ACTTGCCG | 0.142
39 | CCCACGGA | 0.157
40 | AAACTCCG | 0.319
41 | AACATCAA | 0.156
42 | ATAGAAAA | -0.0185
43 | ACCCCGCG | -0.119
44 | GTCGCCTA | -0.157
45 | ATTCCATA | 0.147
46 | GTCTCAAC | -0.0423
47 | ATCGGCCG | 0.388
48 | AGGCATTA | -0.187
49 | TATAAATA | 0.266
50 | CGGGCTAA | 0.0904

Row | Sequence | PBM E-score
51 | GTTCCGAA | 0.369
52 | AATTCCAA | 0.116
53 | TTATACAA | 0.313
54 | GGGATAAA | 0.195
55 | CCGCCGCA | 0.0998
56 | GAACAGCA | 0.123
57 | ATGGCCCC | -0.162
58 | AACAACCC | -0.0615
59 | ACATCTCC | 0.128
60 | GTTCTGGA | 0.0262
61 | GAATCTAC | 0.0543
62 | ATGGGCAC | -0.072
63 | ATCGGAGA | 0.216
64 | GGGCATTA | -0.199
65 | CTGCCTCC | -0.339
66 | AGTGGCCC | -0.153
67 | GACCGAAA | 0.265
68 | GTTGGTTA | -0.0114
69 | AATCGGGA | 0.0709
70 | TCGCGTCA | -0.0846
71 | AGCCGAAG | 0.14
72 | CATCGGAC | 0.174
73 | AGTGCCTG | -0.132
74 | AACAACGA | 0.112
75 | ATTCTTTA | 0.0489

Row | Sequence | PBM E-score
76 | CCCGGTAA | 0.221
77 | AACGGAAA | 0.408
78 | ACCGCCGG | 0.291
79 | TATATACA | 0.164
80 | CATCCGCA | 0.108
81 | AGCGTTGG | -0.251
82 | GCCGGAGA | 0.29
83 | AAGTCTCT | -0.246
84 | AAGAGGAG | -0.115
85 | ATCTTCGG | 0.35
86 | CCAGATCA | 0.135
87 | CACGGATA | 0.332
88 | CCGATTCC | 0.164
89 | ACCGGGAA | 0.28
90 | ACGAAATA | 0.11
91 | CCATAGAG | -0.11
92 | CTGCGGGA | -0.0974
93 | AAAATTAG | 0.227
94 | GTAACTCA | -0.0122
95 | CAGGCCGG | 0.108
96 | AGGCGGCA | -0.0565
97 | ATCGGAAG | 0.211
98 | AATATTAA | 0.311
99 | CTTTCCGC | 0.187
100 | GCGGCACA | 0.129

Row | Sequence | PBM E-score
101 | AATTCCCT | -0.0636
102 | ACTTCGGA | 0.337
103 | ACACTCTC | 0.0613
104 | AACGGAGT | 0.312
105 | AATGGTTA | -0.0173
106 | CATCAATC | -0.0552
107 | ACCCTACA | -0.0427
108 | AACATCCG | 0.381
109 | GGTAGGTA | -0.127
110 | TAGTCTAA | -0.101
111 | CTAGAGTA | -0.0589
112 | GCGCAAGA | 0.188
113 | ACGGATCG | 0.0937
114 | ACCGGCCG | 0.413
115 | CATCAATG | -0.0256
116 | AATAACGA | 0.068
117 | CTATTAAA | 0.21
118 | CGGGGGGA | -0.373
119 | AGGTAGGA | -0.06
120 | GGAAATAA | 0.319
121 | GCGCCGTA | 0.247
122 | CCGAACGG | 0.325
123 | GCCGGAGC | 0.238
124 | ATCCGACC | 0.0769
125 | ACTCGCCG | 0.131

Row | Sequence | PBM E-score
126 | GCTGAACC | 0.0738
127 | AGCGGATC | 0.204
128 | GGCGCCGA | 0.337
129 | ACGCGGCA | 0.096
130 | GTCGGCTA | 0.153
131 | ACCGGAAG | 0.279
132 | TCGGACAA | 0.378
133 | TATCGGCA | 0.213
134 | TCCGCGAA | 0.234
135 | CGGATAAG | 0.217
136 | CCCGCGGA | 0.257
137 | AGTGCCGA | 0.333
138 | CGATGCTA | 0.084
139 | ATAGATCA | 0.216
140 | GCCGTTAA | 0.169
141 | ATCATTAG | 0.037
142 | CCATCCGG | 0.143
143 | AGTTGACA | 0.0221
144 | ACGCCGGA | 0.227
145 | AAATAAAA | 0.0817
146 | TCGAGACA | -0.0512
147 | AAGGATAT | 0.0287
148 | ATTGGTGG | -0.0975
149 | CAAACAGC | -0.0581
150 | CGAGCCCC | -0.186

Row | Sequence | PBM E-score
151 | AACTCCGG | 0.424
152 | AAGACCAA | 0.052
153 | AGCCGGAG | 0.402
154 | CGTCCGGC | 0.296
155 | CATATATA | 0.28
156 | AACCGCGT | 0.168
157 | AGCCCTCC | -0.201
158 | CAAATACG | -0.00546
159 | GCTAGCGA | -0.147
160 | AACCCGGC | 0.329
161 | AGGCCAAA | 0.0579
162 | TACTCCGA | 0.262
163 | CGGTACCG | 0.32
164 | CGCTAATC | -0.0149
165 | CCGGCGAA | 0.35
166 | CAGTCTTA | -0.0806
167 | ATCCGGGC | 0.363
168 | AGTAGGTC | -0.225
169 | GCGGATCA | 0.105
170 | TCGGGAAA | 0.309
171 | CAGATCGA | -0.0498
172 | AAGAAATA | 0.163
173 | GTAACGGA | 0.304
174 | ACGGCGTA | 0.0111
175 | AAAATTAT | 0.316

Row | Sequence | PBM E-score
176 | TCCGAAGA | 0.376
177 | CAAGTAGC | -0.216
178 | CATCAGAG | -0.0413
179 | ACTGGCAA | -0.0748
180 | CGGTACCC | -0.0697
181 | AACCGGGG | -0.0803
182 | AAGTGGGA | 0.034
183 | CCGCCGTC | -0.00239
184 | AACGGATT | 0.343
185 | ATTTTCCA | 0.178
186 | CCTGCGAG | 0.00158
187 | ATCCGGCG | 0.321
188 | CCTCCCCG | -0.0343
189 | AATGCCCG | -0.121
190 | CCTATACG | -0.267
191 | AGACCCCG | 0.08
192 | ATCTCGGC | 0.37
193 | AACCGGTG | 0.214
194 | GTTTAAAA | 0.162
195 | GGAGTGCC | 0.0423
196 | CGTGGCAA | -0.0803
197 | TATTCCGA | 0.389
198 | AACGGAGA | 0.107
199 | AGAAATAA | 0.19
200 | TGCCGAAA | 0.371

Row | Sequence | PBM E-score
201 | GGCCGGAA | 0.338
202 | ATATAAAA | 0.278
203 | AAACAATA | 0.282
204 | AATTCCGA | 0.389
205 | ATCCGAAC | 0.261
206 | ATGCATTA | 0.0989
207 | ACGGCACA | 0.0865
208 | CTCGCCGA | 0.193
209 | CTCGGAAC | 0.358
210 | CGAACTAC | 0.0997
211 | CCCGCTCA | -0.141
212 | ATTAAAAG | 0.172
213 | CCACCACA | -0.093
214 | TAAACGGA | 0.311
215 | ACCGGAAT | 0.233
216 | GCCGAAGC | 0.246
217 | ACAAGTAG | -0.201
218 | CATCGGCC | 0.115
219 | GGCGGATA | 0.0758
